The values that follow come from PubChem BioAssay (NCI).

Values joined by “and” are separate entries in the source; they are usually repeats but may differ in a detail not shown here. Identical values can stand only once. Compounds without any hit were thinned out: in the full panel of roughly 83,000, 20% have a hit.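 The test compound was applied at a single concentration to cells in 96-well plates for 48 hours, and percent growth was recorded.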 Active and inactive are the calls of the source. The calls were made as follows: active = growth percent below 10; inactive = the rest.

This assay concerns MDA-MB-468 breast. Description: NCI-60 one-dose screen, 48 h (100 = growth as untreated, 0 = no growth, -100 = all killed). The conditions noted are these: 10 µM unless noted.
Consider `O=[N+]([O-])c1ccc(CI)cc1`, for which the growth was 75.6% (inactive).

In the case of `Cc1cc[c-]cc1.Fc1c[c-]c(-c2ccccn2)c(F)c1.[Pt+2].c1ccc([PH+](c2ccccc2)c2ccccn2)cc1`, the growth is 51% (inactive).

In the case of `Cc1cccc(N=C2c3cc([N+](=O)[O-])ccc3-c3c2cc([N+](=O)[O-])cc3[N+](=O)[O-])c1`, the growth is -24.4% (active).

On to `O=[N+]([O-])c1cc(Cl)c(Cl)cc1Cl`, for which the growth is 102% (inactive) and 104% (inactive).

For the compound `COc1ccc(S(=O)(=O)Nc2c(/C=C\c3cc(OC)c(OC)c(OC)c3)ccc(OC)c2O)cc1OC`, the growth is 14.1% (inactive).

Take `O=C(CBr)OCCOC(=O)CBr`: the growth was 32.8% (inactive).

`CC1=C2[C@@H](CC1)[C@]1(C)O[C@@](C(C)C)(C[C@H]1O)[C@H]2OC(=O)C1CC1c1ccccc1` (stereo partly drawn): the growth was 94.6% (inactive).

For the compound `O=C(CC1(O)C(=O)N(Cc2ccccc2)c2ccc(Cl)cc21)c1ccc(C(=O)NCC2CCC3(CC2)OOC2(CCCCC2)OO3)cc1` (stereo not drawn), the growth was 6.64% (active).

Regarding `CC[C@H](C)[C@H](NC(=O)CN(C)C)C(=O)N(C)[C@H](C[C@@H](OC(C)=O)c1nc(C(=O)NC23C4C5C2C2C3C4C52C(=O)OC)cs1)C(C)C` (stereo partly drawn), the growth is -18.6% (active).

Regarding `CC(=O)Nc1ccc(Cc2ccc(NC(C)=O)cc2)cc1`, the growth was 95.6% (inactive).

`NC(=O)C(Cl)Cl`: the growth is 103% (inactive).

`CC1([N+](=O)[O-])COP(=O)(Nc2ccc(F)cc2)OC1` (stereo not drawn): the growth is 110% (inactive).

Turning to `CC(=O)OC1CCC2(C)C(=CCC3C4CC(CN5CC5)C(=O)C4(C)CCC32)C1` (stereo not drawn), the growth is 1.98% (active).

For the compound `CC(=O)O[C@H](C[C@H](C(C)C)N(C)C(=O)[C@@H](NC(=O)[C@H]1CCCCN1C)C(C)C)c1nc(C(=O)N[C@@H](Cc2ccccc2)C[C@H](C)C(=O)O)c(CCOCc2ccccc2)s1`, the growth is 1.12% (active).

In the case of `Cc1cc(NC(=O)NCCOc2ccc(N3C(N)=NC(N)=NC3(C)C)cc2Cl)ccc1S(=O)(=O)F`, the growth is 29% (inactive).

Regarding `C[CH2][Sn]([Cl])([Cl])[CH2]C.Oc1ccccc1C=NCCN=Cc1ccccc1O`, the growth was 103% (inactive).

With `CC(=O)OC1CC2(O)C(CCC3(C)C(c4ccc(=O)oc4)CCC32O)C2(C)CCC(OC3OC(CO)C(O)C(O)C3O)C=C12` (stereo not drawn), the growth is -34.6% (active).

`CN1C(=O)C(=Cc2cn(CCCCCCn3c4ccccc4c(=O)c4ccccc43)c3ccccc23)C(=O)N(C)C1=O`: the growth was 81% (inactive).

In the case of `CCOC(=S)S[C@H]1C[C@@H]2[C@H](CC[C@]3(C)C(=O)CC[C@@H]23)[C@@]2(C)CCC(=O)C=C12`, the growth is 101% (inactive).

As to `CC12CCC(O)CC1=CCC1C2CCC2(C)C(O)CCC12` (stereo not drawn), the growth is 99.4% (inactive).

For the compound `COc1ccc(NP2(=O)OCC(C)(N)CO2)cc1` (stereo not drawn), the growth was 105% (inactive).

For `COc1cc2c(cc1OC)CN(C)C(C)C2` (stereo not drawn), the growth is 97.9% (inactive).

As for `CC[C@H](C)[C@H](NC(=O)N[C@@H](C)c1ccccc1)C(=O)N(C)[C@H](C[C@@H](OC(C)=O)c1nc(C(=O)N[C@@H](Cc2ccccc2)C[C@H](C)C(=O)OC)cs1)C(C)C`, the growth was -0.266% (active).

On to `CCCC(=O)O[C@@H]1C[C@H]2C[C@@H](O[C@@H]3O[C@@H](C)[C@@H](O)[C@@H](O)[C@H]3OC)C[C@@H](C[C@@H](C)/C=C/C=C\C[C@@H]3O[C@@H](C[C@@H]3C)[C@@H](O)C[C@H]3C[C@@]1(O)C(=O)O3)O2`, for which the growth was -6.3% (active).

Consider `C[Se]/C=C1/C(=O)N(c2c(Cl)cccc2Cl)c2ccccc21`, for which the growth was -6.67% (active).

Regarding `O=S(=O)(Cl)c1ccccc1` (tested in a mixture with another compound), the growth is 98.6% (inactive).

`COc1ccc(OC)c(/C=C(/C)[N+](=O)[O-])c1`: the growth was -40.8% (active).

As for `CC[C@H](C)[C@H](NC(=O)[C@H]1CCCCN1C)C(=O)N(C)[C@H](C[C@@H](OC(C)=O)c1nc(C(=O)NC23C4C5C2C2C3C4C52C(=O)OC)cs1)C(C)C` (stereo partly drawn), the growth was -2.75% (active).

Regarding `Oc1ccc(O)c(Cl)c1`, the growth is 89.7% (inactive) and 95.1% (inactive).

`O=[P+](O)c1ccccc1`: the growth is 114% (inactive).

In the case of `COc1cc2c(cc1OC)C13CCN4CC5=CCOC6CC(=O)N2C1C6C5CC43` (stereo not drawn), the growth is 116% (inactive) and 108% (inactive).

Take `[O-][n+]1ccccc1S`: the growth was 85.2% (inactive).

With `Brc1ccc2c(c1)c(-c1nc(-c3c[nH]c4ncccc34)cs1)cn2CCN1CCOCC1`, the growth was 34.2% (inactive).
